Experimental findings from PubChem BioAssay are described below.

For assay [1], the system named is Plasmodium falciparum Sir2 (PF13_0152, Sir2A). Nature of the assay: Plasmodium falciparum Sir2A binding compounds – biochemical, small-molecule microarray, 635 nm fluorescence, primary screen (AID 1098).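 Also: score merges spot fluorescence intensity with its signal-to-noise ratio.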 The note with it: fluorescence 635 nm, higher = more signal.
Assay [2] can be described thus: probe aDKK1 binding to arrayed compounds – biochemical, biotinylated probe, 635/667 nm fluorescence, primary screen (AID 1099).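 Also: score merges 667nm spot fluorescence with signal to noise across triplicate slides.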 The settings on record: small-molecule microarray, higher = more signal.
Assay [3] can be described thus: probe aCHRDL2 binding to arrayed compounds – biochemical, biotinylated probe, 635/667 nm fluorescence, primary screen (AID 1100). The note with it: small-molecule microarray, higher = more signal.
A short description of assay [4]: change in splice reporter luminescence, either direction, cell-based, HEK293, spliceosome inhibition project, primary screen (AID 1101).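 Also: HEK293 cells carrying a splicing-competent luciferase reporter gene; test concentration not given here.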 The note with it: HEK293 splicing luciferase reporter, 24 h, higher = more signal, called active from +8 up or from −8 down.
Assay [5] has as its target Fibroblast growth factor 10 (Homo sapiens) (UniProt O15520). Nature of the assay: compounds binding fibroblast growth factor 10 – biochemical, small-molecule microarray, 635 nm fluorescence, primary screen (AID 1102). The settings on record: FGF10 binding, fluorescence 635 nm, higher = more signal.
The test system of assay [6] is glycogen synthase kinase-3 (GSK3A per assay name; protocol says GSK3B). Nature of the assay: compounds binding glycogen synthase kinase-3 – biochemical, small-molecule microarray, 635 nm fluorescence, GSK3A, primary screen (AID 1103). Also: the record names both GSK3A and GSK3B. The settings on record: fluorescence 635 nm, higher = more signal.
Assay [7] has as its target Epidermal growth factor receptor (Homo sapiens) (UniProt P00533). Nature of the assay: compounds binding epidermal growth factor receptor – biochemical, small-molecule microarray, 635 nm fluorescence, primary screen (AID 1104).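 Also: score merges 667 nm emission intensity with spot signal to noise over triplicate slides.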 The settings on record: EGFR binding, higher = more signal.
Assay [8] addresses Follistatin-related protein 3 (Homo sapiens) (UniProt O95633). Nature of the assay: compounds binding follistatin-related protein 3 – biochemical, small-molecule microarray, 635 nm fluorescence, primary screen (AID 1105).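 Also: score merges emission near 667 nm and signal to noise per printed spot across three slides.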 The settings on record: FSTL3 binding, higher = more signal.
Assay [9] addresses Dickkopf-related protein 1 (Homo sapiens) (UniProt O94907). Kind of assay: small molecules binding DKK1 protein – biochemical, small-molecule microarray, 635 nm fluorescence scan, primary screen (AID 1106).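 Also: score merges emission near 667 nm with signal to noise over three replicate slides.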 The settings on record: higher = more signal.
Assay [10] relates to Inhibin beta A chain (activin A). Nature of the assay: small molecules binding activin A – biochemical, small-molecule microarray, 635 nm fluorescence scan, primary screen (AID 1107).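 Also: mouse activin A protein probed at 4.33 µg/mL on printed slides; score merges bound-protein fluorescence near 667 nm with spot signal-to-noise.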 The note with it: INHBA, higher = more signal.
Assay [11] relates to Human papillomavirus type 1a protein E7 (residues 44-93). Nature of the assay: small molecules binding HPV E7 44-93 – biochemical, small-molecule microarray, residues 44-93, 635 nm fluorescence, primary screen (AID 1108).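 Also: E7 fragment applied at 1 µg/mL in TBST for 1 h at 4 C; score combines spot fluorescence with its signal to noise ratio.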 The note with it: fluorescence 635 nm, higher = more signal.
Assay [12] is described as follows: hepatitis C replication reporter changes, two-sided – Huh7 cells, luciferase reporter, HCV replication inhibitor project, primary screen (AID 1109).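 Also: huh7 hepatoma cells harbouring a luciferase neomycin HCV replicon reporter; luciferase luminescence as measure of HCV replicon replication; test concentration not given here.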 The settings on record: Huh7 HCV replicon luciferase reporter, 48 h; higher = more signal. (In general: A reporter such as luciferase makes a cellular process visible.)
Assay [13] deals with Left-right determination factor 2 (Homo sapiens) (UniProt O00292). Nature of the assay: small molecules binding LEFTY2 protein – biochemical, small-molecule microarray, 635 nm fluorescence scan, primary screen (AID 1110). The note with it: higher = more signal.
Chain of Left-right determination factor 2 (Homo sapiens) (O00292 whole entry, looked up): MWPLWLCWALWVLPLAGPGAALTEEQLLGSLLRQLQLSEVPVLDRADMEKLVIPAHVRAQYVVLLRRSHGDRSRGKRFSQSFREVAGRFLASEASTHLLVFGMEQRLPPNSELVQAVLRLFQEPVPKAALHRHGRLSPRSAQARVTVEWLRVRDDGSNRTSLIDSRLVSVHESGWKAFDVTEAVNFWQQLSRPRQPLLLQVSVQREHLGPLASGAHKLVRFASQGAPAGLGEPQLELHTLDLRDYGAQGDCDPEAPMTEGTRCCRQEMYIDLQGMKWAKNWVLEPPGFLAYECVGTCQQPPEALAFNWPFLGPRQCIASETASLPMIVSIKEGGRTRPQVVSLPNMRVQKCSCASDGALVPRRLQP
The target in assay [14] is Calmodulin-1 (Homo sapiens) (UniProt P0DP23). Kind of assay: small molecules binding calmodulin-1 with EGTA – biochemical, small-molecule microarray, Cy5-labelled CALM1, profiling panel (AID 1111).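 Also: labelled calmodulin applied in Tris saline Tween buffer holding calcium plus EGTA and DTT.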 The settings on record: Cy5-CALM1 binding fluorescence, higher = more signal.
Assay [15] has the same target. Kind of assay: small molecules binding Ca-loaded calmodulin-1 – biochemical, small-molecule microarray, Cy5-labelled CALM1, plus calcium, artefact control for SMM control-protein annotation, profiling panel (AID 1112).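 Also: score merges spot fluorescence with signal to noise from triplicate slides.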 The note with it: Cy5-CALM1 binding fluorescence, higher = more signal.
Assay [16] is described as follows: probe aWnt5a binding to arrayed compounds – biochemical, biotinylated probe, 635/667 nm fluorescence, primary screen (AID 1113).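 Also: score merges 667 nm fluorescence intensity with signal-to-noise per printed feature.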 The note with it: small-molecule microarray, higher = more signal.
Assay [17] in a line: probe aShh binding to arrayed compounds – biochemical, biotinylated probe, 635/667 nm fluorescence, primary screen (AID 1114).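 Also: probe is biotin-labelled aShh protein from a stem cell growth factor screen; measures binding of labelled protein to compounds printed on the slide; score merges feature fluorescence at 667 nm with signal-to-noise.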 The settings on record: small-molecule microarray, higher = more signal.
Assay [18] in a line: probe aNog binding to arrayed compounds – biochemical, biotinylated probe, 635/667 nm fluorescence, primary screen (AID 1115).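 Also: probe is biotinylated aNog protein used at 0.15 µg/mL for 1 h at 4 C; z-score combines 667 nm fluorescence of each spot with its signal to noise.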 The note with it: small-molecule microarray, higher = more signal.
Assay [19] addresses Torsin-1A-interacting protein 1 (Homo sapiens) (UniProt Q5JTV8). Nature of the assay: compound microarray binding of lysate hLAP1 – cell lysate, small-molecule microarray, COS7 lysate, 635/667 nm fluorescence, primary screen (AID 1116). The note with it: 635 nm fluorescence, higher = more signal.
The target of assay [20] is Alpha-bungarotoxin (Bungarus multicinctus) (UniProt P60615). Nature of the assay: compounds binding labelled alpha-BTX control protein – biochemical, small-molecule microarray, Alexa647 label, 635/667 nm fluorescence, artefact control for SMM control protein annotation, profiling panel (AID 1117). The note with it: alpha-BTX-A647 binding fluorescence, higher = more signal.
Chain of Alpha-bungarotoxin (Bungarus multicinctus) (P60615 whole entry, looked up): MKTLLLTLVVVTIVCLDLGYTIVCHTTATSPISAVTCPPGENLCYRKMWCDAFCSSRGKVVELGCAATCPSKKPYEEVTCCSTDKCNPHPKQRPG

Activity calls are given as the source filed them.

Chain of Torsin-1A-interacting protein 1 (Homo sapiens) (Q5JTV8 whole entry, looked up): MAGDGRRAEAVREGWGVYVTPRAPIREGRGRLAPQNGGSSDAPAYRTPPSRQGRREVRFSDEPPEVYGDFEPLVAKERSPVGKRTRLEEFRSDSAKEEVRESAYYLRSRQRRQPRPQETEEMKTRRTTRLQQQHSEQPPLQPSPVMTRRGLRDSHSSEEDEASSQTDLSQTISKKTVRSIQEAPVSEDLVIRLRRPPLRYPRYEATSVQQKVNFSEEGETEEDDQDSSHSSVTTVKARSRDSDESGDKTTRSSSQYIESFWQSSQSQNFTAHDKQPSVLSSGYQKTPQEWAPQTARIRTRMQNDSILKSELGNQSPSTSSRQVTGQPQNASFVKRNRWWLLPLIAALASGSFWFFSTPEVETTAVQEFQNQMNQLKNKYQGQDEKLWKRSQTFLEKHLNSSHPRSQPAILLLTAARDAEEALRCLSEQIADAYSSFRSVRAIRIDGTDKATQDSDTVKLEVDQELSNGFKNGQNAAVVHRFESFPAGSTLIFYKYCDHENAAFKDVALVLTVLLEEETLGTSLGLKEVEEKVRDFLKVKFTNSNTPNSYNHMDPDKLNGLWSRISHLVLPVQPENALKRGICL
Chain of Fibroblast growth factor 10 (Homo sapiens) (O15520 whole entry, looked up): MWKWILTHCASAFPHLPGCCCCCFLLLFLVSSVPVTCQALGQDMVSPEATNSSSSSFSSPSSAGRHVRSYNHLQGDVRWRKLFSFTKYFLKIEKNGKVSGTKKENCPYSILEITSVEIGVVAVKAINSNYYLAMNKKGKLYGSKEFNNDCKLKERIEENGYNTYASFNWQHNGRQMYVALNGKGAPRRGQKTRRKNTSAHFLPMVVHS
Chain of Dickkopf-related protein 1 (Homo sapiens) (O94907 whole entry, looked up): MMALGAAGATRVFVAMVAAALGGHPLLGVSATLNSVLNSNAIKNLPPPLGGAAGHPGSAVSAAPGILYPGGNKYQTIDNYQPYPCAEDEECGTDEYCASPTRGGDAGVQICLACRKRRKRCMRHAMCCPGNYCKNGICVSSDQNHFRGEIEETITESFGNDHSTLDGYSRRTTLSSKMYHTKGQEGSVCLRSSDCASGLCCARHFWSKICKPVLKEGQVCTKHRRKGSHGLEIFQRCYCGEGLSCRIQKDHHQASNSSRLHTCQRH
Chain of Epidermal growth factor receptor (Homo sapiens) (P00533 whole entry, looked up): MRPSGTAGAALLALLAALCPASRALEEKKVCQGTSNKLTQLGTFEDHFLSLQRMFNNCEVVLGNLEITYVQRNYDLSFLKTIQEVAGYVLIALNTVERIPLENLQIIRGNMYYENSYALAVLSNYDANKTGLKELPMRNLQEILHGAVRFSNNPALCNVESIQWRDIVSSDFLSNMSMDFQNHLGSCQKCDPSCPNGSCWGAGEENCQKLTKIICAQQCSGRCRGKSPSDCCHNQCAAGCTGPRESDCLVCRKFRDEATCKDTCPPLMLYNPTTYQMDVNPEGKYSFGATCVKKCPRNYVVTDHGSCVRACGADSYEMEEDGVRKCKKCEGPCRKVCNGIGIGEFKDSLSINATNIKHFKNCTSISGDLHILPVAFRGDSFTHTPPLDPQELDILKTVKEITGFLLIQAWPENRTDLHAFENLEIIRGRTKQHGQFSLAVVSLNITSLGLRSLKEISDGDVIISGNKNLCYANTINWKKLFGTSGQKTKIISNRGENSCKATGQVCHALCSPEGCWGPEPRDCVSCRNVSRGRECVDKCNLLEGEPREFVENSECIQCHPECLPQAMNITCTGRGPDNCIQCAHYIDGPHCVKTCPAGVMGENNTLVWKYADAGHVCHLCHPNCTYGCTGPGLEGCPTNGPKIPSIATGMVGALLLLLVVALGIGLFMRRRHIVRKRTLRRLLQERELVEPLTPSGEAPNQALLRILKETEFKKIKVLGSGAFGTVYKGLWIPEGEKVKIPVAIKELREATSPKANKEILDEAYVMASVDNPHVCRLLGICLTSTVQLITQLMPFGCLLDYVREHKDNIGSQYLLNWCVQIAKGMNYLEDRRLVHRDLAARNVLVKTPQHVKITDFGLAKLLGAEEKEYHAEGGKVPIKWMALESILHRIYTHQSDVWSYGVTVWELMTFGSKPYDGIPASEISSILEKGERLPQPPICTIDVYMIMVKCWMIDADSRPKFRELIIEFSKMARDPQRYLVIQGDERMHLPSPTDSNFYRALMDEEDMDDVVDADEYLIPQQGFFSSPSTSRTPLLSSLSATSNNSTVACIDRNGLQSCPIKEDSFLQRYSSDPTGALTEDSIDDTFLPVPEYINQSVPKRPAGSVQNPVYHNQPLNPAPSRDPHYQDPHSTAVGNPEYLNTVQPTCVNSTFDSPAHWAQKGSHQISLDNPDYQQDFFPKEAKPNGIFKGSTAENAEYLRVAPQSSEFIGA
Chain of Follistatin-related protein 3 (Homo sapiens) (O95633 whole entry, looked up): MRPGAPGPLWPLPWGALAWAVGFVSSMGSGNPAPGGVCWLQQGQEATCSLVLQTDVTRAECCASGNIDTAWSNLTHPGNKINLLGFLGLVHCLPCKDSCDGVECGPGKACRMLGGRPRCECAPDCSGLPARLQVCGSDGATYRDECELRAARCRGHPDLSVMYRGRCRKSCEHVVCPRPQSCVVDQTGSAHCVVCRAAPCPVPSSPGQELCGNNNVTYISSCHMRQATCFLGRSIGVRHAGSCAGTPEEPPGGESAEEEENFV

On to `CCc1cccc(NC(=O)O[C@H]2[C@H](OC(=O)Nc3ccc4c(c3)OCO4)[C@@H](OC(=O)Nc3ccc4c(c3)OCO4)[C@@H](OC)O[C@@H]2CO)c1`, for which the composite z-score was 0.402 in [1]; -0.144 in [2]; -0.0627 in [3]; 1.38 in assay [5]; 1.35 in assay [6]; 0.446 in assay [7]. In addition, the composite z-score stood at 1.32 in [8]; 0.583 in [9]; 0.863 in assay [10]; 1.4 in assay [11]; 0.645 in assay [13]; 0.779 in [14]. The composite z-score was -1.12 in assay [15]; 0.0136 in assay [16]; 0.214 in [17]; -0.229 in assay [18]; 0.577 in assay [19]; 0.545 in assay [20]. The figures for the z-score in [4] and in [12] were -0.637 (inactive) and -0.717, respectively.

`CC(CCC(=O)OC[C@H]1O[C@H](C#Cc2ccccc2)C=C[C@@H]1Oc1ccc(C)cc1)=NO[C@@H](C)c1cn([C@H](CO)Cc2ccccc2)nn1`: the composite z-score in assay [1] is 0.737; in [2], -0.406; in assay [3] it was -0.52; in assay [5], 0.304; in assay [6], -0.28; in [7], 0.313. For the same molecule, the composite z-score is 0.28 in [8]; 0.256 in [9]; -0.146 in assay [10]; 0.507 in assay [11]; 0.381 in assay [13]; -0.329 in assay [14]. Besides, the composite z-score in [15] was -0.385; in [16] it was -0.152; in assay [17] it was 0.108; in [18], -0.12; in assay [19], -0.0538; in [20], 1.76. Besides, the z-score is -1.62 (inactive) in [4] and -1.97 in [12].

Turning to `CC(C)[C@H](NC(=O)OC(C)(C)C)[C@@H](O)CC(=O)OC(C)(C)C`, the composite z-score was -1.02 in [1]; -0.298 in [2]; -0.215 in [3]; -0.658 in assay [5]; -1.38 in assay [6]; -0.664 in assay [7]. Also, the composite z-score in assay [8] was -0.746; in assay [9], -0.327; in assay [10] it was 0.0055; in assay [11] it was -2.46; in assay [13], -0.428; in assay [14], -0.32. Besides, the composite z-score in assay [15] was -0.275; in [16], -0.0977; in [17] it was -0.147; in assay [18], -0.241; in assay [19] it was -0.68; in assay [20] it was -0.232. Also, the z-score in assay [4] is -0.566 (inactive); in [12] it was -0.59.

For the molecule `C[C@@H]1C=CCC(=O)OC[C@H](C)C(=O)N[C@@H](C)C(=O)OC1`, the composite z-score in assay [1] is 0.57; in assay [2], -0.242; in assay [3], -0.791; in [5], 0.336; in assay [6], 0.252; in assay [7], 0.282. In addition, the composite z-score in assay [8] is 0.413; in [9], 0.814; in assay [10], -0.658; in assay [11] it was -0.0639; in [13] it was 0.409; in assay [14], -0.556. The composite z-score in assay [15] is -0.897; in assay [16], -0.0721; in assay [17], 0.178; in [18] it was -0.141; in assay [19], 0.789; in assay [20], -0.194. In addition, the z-score in assay [4] is -0.586 (inactive); in assay [12], -0.512.

Turning to `Cn1cccc1C(O)C1C=CC2C(=O)NC(=O)C2N1Nc1ccccn1` (stereo not given), the composite z-score in assay [1] was 0.71; in assay [2] it was 0.0275; in assay [3] it was 0.0176; in assay [5], -0.121; in assay [6], -0.0788; in assay [7] it was 0.459. Further, the composite z-score is 0.533 in assay [8]; 0.133 in [9]; 1.49 in [10]; -1.15 in assay [11]; -0.136 in [13]; -0.0487 in assay [14]. The composite z-score in assay [15] is -0.472; in assay [16] it was -0.0512; in assay [17] it was 0.0723; in assay [18], -0.0446; in assay [19], -0.0327; in assay [20] it was -0.086. Besides, the figures for the z-score in assay [4] and in assay [12] were 1.36 (inactive) and -0.803, respectively.
